# The whole screen tested about 230,000 compounds, of which about 3,600 (1.6%) were called active. About 15% were inconclusive and are not listed. The entries come from a sample that favours actives as a whole. Entries that show only a call come without a potency. A number with no mark means an inactive call. Calls follow the shape of the dose curve; as a rule, active = well fitted inhibition curve with a large enough effect (not every such curve was filed as active); inconclusive = small, poorly fitted or top-dose-only effect, or another doubt; inactive = no such curve, though single readings can be large or run the other way.
# Target: Lysine-specific demethylase 4E (Homo sapiens) (UniProt B2RXH2)
# Test: qHTS Assay for Inhibitors of Human Jumonji Domain Containing 2E (JMJD2E)
# Details: JMJD2E catalytic domain, FDH-coupled NADH fluorescence (FDH is formaldehyde dehydrogenase); series mostly up to 57.1 µM
# Also: nearly all actives have a fitted effect of over 50% in size.
# Potency is read from the fitted curve at half-maximal effect.
# Sequence of Lysine-specific demethylase 4E (Homo sapiens) (B2RXH2 1-337 limits assumed): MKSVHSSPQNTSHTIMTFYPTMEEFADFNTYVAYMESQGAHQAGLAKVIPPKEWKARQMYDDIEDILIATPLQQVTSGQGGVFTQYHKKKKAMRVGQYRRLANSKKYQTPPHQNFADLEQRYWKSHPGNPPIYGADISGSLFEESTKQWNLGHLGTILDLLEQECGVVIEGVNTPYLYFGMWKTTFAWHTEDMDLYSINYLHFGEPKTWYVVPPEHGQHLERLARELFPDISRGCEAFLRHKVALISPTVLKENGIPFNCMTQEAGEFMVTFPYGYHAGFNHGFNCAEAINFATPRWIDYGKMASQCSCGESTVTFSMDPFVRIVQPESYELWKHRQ
Structure (SMILES),Potency,"activity change, negative = inhibition"
Cc1ccc(C(=O)NCCNC(=O)c2ccccc2)cc1,inactive,
COc1cccc([C@@H]2Oc3ccc(Br)cc3C(=O)[C@H]2OC(=O)NCCc2ccc(OC)c(OC)c2)c1,14.1 µM (active),
Cc1ccc(/C=N/NC(=S)Nc2cccc(S(=O)(=O)N(C)C)c2)o1,inactive,
Cn1c(CO)cnc1SCc1ccccc1,inactive,
CC1(OC(=O)CCc2ccccc2)C(=O)C=C2C=C(c3ccc(C#N)cc3)N(CCc3ccccn3)C=C2C1=O (stereo not drawn),,-1.14% [at 11.4 µM]
O=C(N/N=C/c1ccccc1O)/C(=C/c1ccccc1)CCO,20 µM (active),
O=C(CCCl)Nc1ccc(S(=O)(=O)NCc2ccco2)cc1,inactive,
Cc1ccc(C(=O)NC(=S)NCCN2CCOCC2)cc1,inactive,
CS(=O)(=O)c1ccc(Cl)c(NC(=O)Nc2ccccc2)c1,inactive,
CCOC(=O)c1ccc(N2C(=O)CC(Sc3nc(O)c(CC)c(=O)[nH]3)C2=O)cc1 (stereo not drawn),inactive,
O=c1c(-c2ccccc2)cnc2n1CCS2,inactive,
CCOC(=O)N1CCN(c2c(NCCN3CCN(c4ccccc4F)CC3)c(=O)c2=O)CC1,inactive,
O=c1[nH]c2cccnc2n1-c1ccc([N+](=O)[O-])cc1,inactive,
COc1ccc(N2C(=O)CC(Sc3n[nH]c(-c4ccc(C)cc4)n3)C2=O)cc1 (stereo not drawn),inactive,
CCNC(=O)CC1C(=O)N(c2ccc(OC)cc2)C(=S)N1CCc1ccncc1 (stereo not drawn),inactive,
O=C(NCCOCc1ccc(Cl)cc1)c1ncn[nH]1,inactive,
COc1ccc(OC)c(NC(=O)CN(Cc2ccc(Cl)cc2)S(C)(=O)=O)c1,inactive,
COCc1c(C(=O)N/N=C/C2CC=CCC2)nnn1-c1nonc1N (stereo not drawn),inactive,
Cc1nccn1CC(=O)N/N=C/c1ccc(O)c(O)c1,12.6 µM (active),
COc1ccc(C(C[N+](=O)[O-])n2nc(C)cc2C)cc1 (stereo not drawn),inactive,
COC(=O)c1cc(C(=O)CSc2nc(C)cc(C)n2)ccc1O,inactive,
CC(C)(C)NC(=O)NCc1ccco1,inactive,

Structure (SMILES),Potency,"activity change, negative = inhibition"
CCC(C)(C)NC(=O)C1c2ccccc2Oc2ccccc21,inactive,
Cc1c(CCOC(=O)CC23CC4CC(CC(C)(C4)C2)C3)sc[n+]1Cc1ccc([N+](=O)[O-])cc1,10 µM (active),
O=C(Nc1n[nH]c(C(F)(F)F)n1)c1cccs1,inactive,
CCOC(=O)CSc1nc(C)c(Oc2ccc(Cl)cc2Cl)c(=O)[nH]1,inactive,
COc1ccccc1P(=O)(c1ccccc1)c1ccccc1NC(C)=O (stereo not drawn),inactive,
O=C(N/N=C/c1ccc([N+](=O)[O-])o1)c1cccc(S(=O)(=O)N2CCOCC2)c1,inactive,
Nc1nonc1-n1nnc(C(=O)N/N=C/c2cc(Br)ccc2O)c1CSC1=NCCS1,20 µM (active),
O=C(N/N=C/c1ccc(O)c(O)c1)C1c2ccccc2Oc2ccccc21,14.1 µM (active),
Cc1csc(NC(=O)NC2(C(F)(F)F)Oc3ccccc3O2)n1,inactive,
Oc1ccc2ccccc2c1N=Nc1nccs1,28.2 µM (active),
c1ccc(CSc2nnc(-c3ccco3)n2Cc2ccccc2)cc1,inactive,
O=C(COC(=O)c1ccc2c(c1)OCCO2)NCc1ccccc1,inactive,
CN(C)c1cc(-c2ccc(F)cc2)oc(=O)c1Cl,inactive,
O=C(CSc1nnnn1-c1ccc(O)cc1)c1ccc(F)cc1,inactive,
Cc1ccnc(-n2sc3ccccc3c2=O)n1,12.6 µM (active),
Cc1ccc(NC(=O)c2ccn(C(=O)Nc3ccccc3)n2)c(C)c1,inactive,
Cc1ccc(C(=O)NC(=S)Nc2ccccc2C)cc1,inactive,
COC(=O)c1c(C)oc(C)c1S(=O)(=O)NCc1ccc(Cl)cc1,inactive,
CCOC(=O)c1c(CC(C)C)csc1/N=C/C1=C(O)CCCC1=O,inactive,
Cc1ccnc(NC(=O)CCC(=O)N(CC(=O)NCCc2ccccc2)Cc2cccs2)c1,inactive,
O=C(NC(=S)Nc1ccc(S(=O)(=O)N2CCOCC2)cc1)c1ccccc1[N+](=O)[O-],inactive,
COc1ccc(C2CC(c3ccccc3)=NN2C(=O)CSc2nccc(=O)[nH]2)cc1 (stereo not drawn),inactive,

Structure (SMILES),Potency,"activity change, negative = inhibition"
CCOC(=O)c1cn[nH]c1NC(=S)Nc1ccccc1,inactive,
CC(C)N1CCC(=NNc2ccc([N+](=O)[O-])cc2S(=O)(=O)N2CCOCC2)CC1,inactive,
Cc1ccc(C(=O)NCC(=O)OCC(=O)Nc2cccc(S(=O)(=O)N3CCCC3)c2)cc1C,inactive,
COc1cccc(/C=N/Nc2cc(C)nc(-c3ccccc3O)n2)c1O,inactive,
Cn1c(=O)c2c(-c3cccc(Br)c3)c(C#N)c(N)nc2n(C)c1=O,inactive,
O=c1c2ccccc2nc(N/N=C/c2ccccc2)n1O,inactive,
Oc1ccc(-c2nnc(Nc3ccccc3)c3ccccc23)cc1,inactive,
Cc1ccc(SCc2c(C(=O)N/N=C/C3CC=CCC3)nnn2-c2nonc2N)cc1 (stereo not drawn),inactive,
O=C1CCC(=O)N(O)CCCCCNC(=O)CCC(=O)N(O)CCCCCNC(=O)CCC(=O)N(O)CCCCCN1,7.94 µM (active),
CCOC(=O)C1CCN(CCC(=O)Nc2cccc(C)c2)CC1,inactive,
O=C(CNc1ccc(F)cc1F)NC(=O)NCc1ccco1,inactive,
Cc1ccc(N2C(=O)CC(Sc3ncn[nH]3)C2=O)cc1 (stereo not drawn),2.51 µM (active),
O=C(Nc1ccc(S(=O)(=O)Nc2nccs2)cc1)c1cccc(S(=O)(=O)N2CCOCC2)c1,inactive,
ON=C1/C(=N\O)CC2(C/C1=N/O)OCCO2,7.08 µM (active),
c1ccc(-c2nnc(N3CCOCC3)c3ccccc23)cc1,inactive,
Cc1cc(C)c(C)c(S(=O)(=O)N[C@@H](C)C(=O)OC(C)C(=O)NC(N)=O)c1C (stereo partly drawn),inactive,
N#C/C(=C\c1ccc(O)c(O)c1)C(N)=O,7.08 µM (active),
Cn1c(C(=O)O)ccc1S(=O)(=O)N(Cc1ccccc1)Cc1ccccc1,inactive,
O=C(NC(=O)N1CCSCC1)c1c(Cl)cccc1Cl,inactive,
NC(=O)C1=C[C@@H](c2csc3ccccc23)C[C@@H](OCc2ccc(CO)cc2)O1,22.4 µM (active),
COc1cccc(N2C(=O)CC(N3CCc4ccccc4C3)C2=O)c1 (stereo not drawn),inactive,
CC(=O)N1CCC(N(C(=O)Nc2ccc(Cl)cc2)C(C)C)CC1,inactive,

Structure (SMILES),Potency,"activity change, negative = inhibition"
CSc1n[nH]c(=S)n1N,31.6 µM (active),
Cc1ccc(-c2nc(-c3cccnc3)sc2CC(=O)Nc2ccc(C)c(Cl)c2)cc1,15.8 µM (active),
O=C(CSc1nnnn1-c1ccc(O)cc1)N1N=C(c2ccc3ccccc3c2)CC1c1ccccc1 (stereo not drawn),1.41 µM (active),
Cc1nc(C(=O)N2CCCC(C(=O)c3ccc(Cl)cc3)C2)cs1 (stereo not drawn),inactive,
O=C(Nc1ccc2c(c1)OCCO2)c1cnccn1,inactive,
Oc1ccc(N=Cc2sc3ccccc3c2Cl)cc1,12.6 µM (active),
Cc1cc(-c2nnc(CCC(=O)NC(c3ccccc3)c3ccccc3)o2)no1,inactive,
CCCN(CCc1ccccc1)C1CCc2c(O)cccc2C1 (stereo not drawn),inactive,
Cc1cc(=O)n2c3c(cccc13)CCC2,inactive,
CCN(CC)c1ccc(/C=N/NC(=O)c2cnccn2)c(O)c1,10 µM (active),
CCc1cccc2c(=O)c(C(=O)NCCCOC)c[nH]c12,inactive,
Cc1[nH]n(C)c(=O)c1N=Nc1ccc(S(C)(=O)=O)cc1,inactive,
Cc1cc(C)n(CC(C)NCc2c(C(=O)N3CCOCC3)nc3c(C)cccn23)n1 (stereo not drawn),inactive,
O=c1nc2s/c(=C\c3ccco3)c(=O)n2nc1Cc1ccccc1,15.8 µM (active),
Cn1nc(C(F)(F)F)cc1C(=O)O,inactive,
Cc1oc(C(N)=O)cc1COc1ccc(C(N)=O)cc1,inactive,
CC1=NCCN1S(=O)(=O)c1cccc([N+](=O)[O-])c1,inactive,
COc1ccc(-c2csc(Nc3ccccn3)n2)cc1,inactive,
CN(C)S(=O)(=O)c1cccc(C(=O)Nc2cccnc2)c1,inactive,
COc1cccc(/C=N/NC(=O)c2[nH]nc3c2CCc2ccccc2-3)c1O,inactive,
O/N=C1\CC2(Cc3nonc31)OCCO2,inactive,
Cc1cc(=O)[nH]c(=S)[nH]1,inactive,

Structure (SMILES),Potency,"activity change, negative = inhibition"
COCCCNC(=S)N(Cc1ccccc1)Cc1ccc(F)cc1,inactive,
Oc1[nH]c2ccc(Br)cc2c1N=Nc1nn[nH]n1,inactive,
Cn1c(SCC(=O)N/N=C/c2ccc(O)c(O)c2)nc2ccccc21,25.1 µM (active),
Cc1ccc(NC(=S)NCCN2CCOCC2)cc1,inactive,
COc1ccc2c(c1)O[C@@H](c1ccc3c(c1)OCO3)[C@H](OC(=O)NCCc1ccc(OC)c(OC)c1)C2=O,inactive,
CCCCc1nc2ccccc2c(=O)n1NC(=O)c1c(O)c2cccc3c2n(c1=O)CC3,inactive,
Cc1cc(C)cc(C(=O)NC2C(=O)N3C(C(=O)O)=C(CSc4nnc(C)s4)CSC23)c1 (stereo not drawn),inactive,
Brc1ccc(CSc2ccc(-c3ccco3)nn2)cc1,inactive,
CC(=O)c1c(C)[nH]c(=S)c(C#N)c1-c1ccc(F)cc1,inactive,
Oc1ccc(/C=N/NC2=NCCCCC2)c(O)c1,22.4 µM (active),
O=C(COC(=O)c1c2c(nc3ccccc13)/C(=C\c1cccs1)CCC2)Nc1ccccc1Cl,inactive,
Nc1ccc(N=Nc2ccccc2Cl)c(N)n1,inactive,
O=C(O)Cc1csc(-c2cccc(Oc3ccccc3)c2)n1,inactive,
NC(=O)c1ccc(N2CCOCC2)nc1,inactive,
CCOCCCNCc1cc(Br)ccc1OCC,inactive,
C=CCNC(=O)CSc1nc2scc(-c3ccco3)c2c(=O)n1CC=C,inactive,
CCN(CC)c1ccc(/C=N/Nc2nc(C)cc(C)n2)c(O)c1,inactive,
COc1ccc(C(=O)C2CCCN(C(=O)c3cnsn3)C2)c(C)c1 (stereo not drawn),inactive,
Cc1cc(C)nc(S/C=C/C(=O)c2ccccc2)n1,inactive,
COc1ccc(C2C(C#N)=C(/N=C/N3CCOCC3)OC3=C2C(=O)CC(C)(C)C3)cc1OC (stereo not drawn),inactive,
